Experimental data reported in the supplement of paper PMC6555819.

Assays:
Test in all cases: PBM binding z-score (relative to random genomic background probes); higher = stronger binding; sequences stand for … in GC…GCGATTGACAGCGTAGAATGAAGG
[1] = system: PPARg:RXRa DBDmut IVT, anti-RXR (DBD mutation: RXRa K156A/R161A, NR concentration 270 nM, RXRa partner concentration 90 nM)
In short: (§1)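 Binding z-scores take random background probes as their reference. They come from custom Agilent 4×180K protein-binding microarrays incubated 1 h with ligand-free nuclear receptor dimers, with antibodies against each partner (one per run) detecting binding. Scanned fluorescence was regression-normalized.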

[2] = system: PPARg:RXRa IVT, anti-PPARg (NR concentration 270 nM, RXRa partner concentration 90 nM)
In short: as §1

[3] = system: PPARg DBDmut:RXRa IVT, anti-PPARg (DBD mutation: PPARg1 K132A/R137A, NR concentration 270 nM, RXRa partner concentration 90 nM)
In short: as §1

[4] = system: PPARg DBDmut IVT, anti-PPARg (DBD mutation: PPARg1 K132A/R137A, NR concentration 270 nM)
In short: as §1

[5] = system: PPARg homodimer (NR concentration 180 nM)
In short: as §1

[6] = system: PXR:RXRa (NR concentration 270 nM, RXRa partner concentration 90 nM)
In short: as §1

[7] = system: PXR homodimer (NR concentration 270 nM)
In short: as §1

[8] = system: RARa:RXR (NR concentration 270 nM, RXRa partner concentration 90 nM)
In short: as §1

[9] = system: RARa homodimer (NR concentration 270 nM)
In short: as §1

[10] = system: RARb:RXRa (NR concentration 270 nM, RXRa partner concentration 90 nM)
In short: as §1

[11] = system: RARb homodimer (NR concentration 270 nM)
In short: as §1

[12] = system: RARg:RXRa (NR concentration 270 nM, RXRa partner concentration 90 nM)
In short: as §1

[13] = system: RARg homodimer (NR concentration 270 nM)
In short: as §1

[14] = system: RXRa DBDmut IVT, anti-RXR (DBD mutation: RXRa K156A/R161A, NR concentration 90 nM)
In short: as §1

[15] = system: RXRa homodimer (NR concentration 180 nM)
In short: as §1

[16] = system: THRa:RXRa (NR concentration 90 nM, RXRa partner concentration 90 nM)
In short: as §1

[17] = system: THRa homodimer (NR concentration 90 nM)
In short: as §1

[18] = system: VDR homodimer (NR concentration 270 nM)
In short: as §1

With TCTCGGAGGATACGAAGGTCAGAGCTTTCCAGAG the PBM binding z-score [1] was 1.14, the PBM binding z-score [2] was 0.245 and the PBM binding z-score [3] was -1.41. For the same sequence, the PBM binding z-score [4] was -1.19, the PBM binding z-score [5] was 0.218 and the PBM binding z-score [6] was 1.09. It also gave a PBM binding z-score [7] of -0.447, a PBM binding z-score [8] of 1.64 and a PBM binding z-score [9] of -0.378. It also gave a PBM binding z-score [10] of 2.33, a PBM binding z-score [11] of 2.95 and a PBM binding z-score [12] of 1.93. For the same sequence, the PBM binding z-score [13] was 2.03, the PBM binding z-score [14] was 0.133 and the PBM binding z-score [15] was 1.65. For the same sequence, the PBM binding z-score [16] was 1.57, the PBM binding z-score [17] was -0.156 and the PBM binding z-score [18] was 0.224.
With ATATGTAGGTTAAGGGACATTCAGGTTGGTTCGC the PBM binding z-score [1] was 6.93, the PBM binding z-score [2] was 6.99 and the PBM binding z-score [3] was 1.67. The PBM binding z-score [4] was 1.87, the PBM binding z-score [5] was 1.9 and the PBM binding z-score [6] was 0.934. For the same sequence, the PBM binding z-score [7] was 0.687, the PBM binding z-score [8] was 1.15 and the PBM binding z-score [9] was 1.63. For the same sequence, the PBM binding z-score [10] was 1.57, the PBM binding z-score [11] was 1.6 and the PBM binding z-score [12] was 1.28. The PBM binding z-score [13] was 1.27, the PBM binding z-score [14] was 0.615 and the PBM binding z-score [15] was 1.25. For the same sequence, the PBM binding z-score [16] was 1.14, the PBM binding z-score [17] was 0.815 and the PBM binding z-score [18] was 1.69.
TCGTGTAGGTTAGGGGCATTCAGAATGGCGTCGA showed a PBM binding z-score [1] of 1.79, a PBM binding z-score [2] of 1.06 and a PBM binding z-score [3] of 0.425. The PBM binding z-score [4] was 0.917, the PBM binding z-score [5] was 1.52 and the PBM binding z-score [6] was 0.802. It also gave a PBM binding z-score [7] of 0.406, a PBM binding z-score [8] of 1.03 and a PBM binding z-score [9] of 0.812. The PBM binding z-score [10] was 1.47, the PBM binding z-score [11] was 1.37 and the PBM binding z-score [12] was 0.648. The PBM binding z-score [13] was 0.819, the PBM binding z-score [14] was 1.09 and the PBM binding z-score [15] was 0.961. For the same sequence, the PBM binding z-score [16] was 1.3, the PBM binding z-score [17] was 0.787 and the PBM binding z-score [18] was 0.922.
In the case of GCTATTAGTTCAAAGGGCAACCGAATGATTCTCG, the PBM binding z-score [1] is reported as 0.957, the PBM binding z-score [2] is reported as 1.81 and the PBM binding z-score [3] is reported as 0.146. It also gave a PBM binding z-score [4] of 0.19, a PBM binding z-score [5] of 2.2 and a PBM binding z-score [6] of 3.21. The PBM binding z-score [7] was 1.29, the PBM binding z-score [8] was 4.32 and the PBM binding z-score [9] was 1.11. It also gave a PBM binding z-score [10] of 3.3, a PBM binding z-score [11] of 2.95 and a PBM binding z-score [12] of 3.39. The PBM binding z-score [13] was 2.76, the PBM binding z-score [14] was 3.02 and the PBM binding z-score [15] was 4.05. The PBM binding z-score [16] was 1.74, the PBM binding z-score [17] was -0.325 and the PBM binding z-score [18] was 1.87.
TCGAGTAGGTAAGTCGGGGCATTCAGCCAACATA showed a PBM binding z-score [1] of 1.34, a PBM binding z-score [2] of 0.805 and a PBM binding z-score [3] of -1.3. The PBM binding z-score [4] was -0.763, the PBM binding z-score [5] was -0.452 and the PBM binding z-score [6] was -0.238. For the same sequence, the PBM binding z-score [7] was -0.436, the PBM binding z-score [8] was -0.22 and the PBM binding z-score [9] was -0.413. It also gave a PBM binding z-score [10] of -0.182, a PBM binding z-score [11] of -0.0679 and a PBM binding z-score [12] of -0.527. The PBM binding z-score [13] was -0.571, the PBM binding z-score [14] was 0.129 and the PBM binding z-score [15] was -0.331. It also gave a PBM binding z-score [16] of 0.543, a PBM binding z-score [17] of -0.297 and a PBM binding z-score [18] of -0.05.
CAGCCTAGGTCAGGGGCAGTATAGGAGGAACGTT gave a PBM binding z-score [1] of 1.2, a PBM binding z-score [2] of 1.71 and a PBM binding z-score [3] of -0.201. For the same sequence, the PBM binding z-score [4] was -0.982, the PBM binding z-score [5] was 1.41 and the PBM binding z-score [6] was 0.677. The PBM binding z-score [7] was -0.048, the PBM binding z-score [8] was 1.33 and the PBM binding z-score [9] was 0.0151. It also gave a PBM binding z-score [10] of 3.5, a PBM binding z-score [11] of 2.99 and a PBM binding z-score [12] of 3.27. For the same sequence, the PBM binding z-score [13] was 4.18, the PBM binding z-score [14] was -0.191 and the PBM binding z-score [15] was 1.91. It also gave a PBM binding z-score [16] of 2.37, a PBM binding z-score [17] of 0.948 and a PBM binding z-score [18] of 0.103.
Work on CCTTACGGGTCAAGGATATAGCACGGGTGGTACG yielded a PBM binding z-score [1] of 1.81, a PBM binding z-score [2] of 3.02 and a PBM binding z-score [3] of 0.42. The PBM binding z-score [4] was -0.469, the PBM binding z-score [5] was 1.43 and the PBM binding z-score [6] was 2.54. It also gave a PBM binding z-score [7] of 0.0549, a PBM binding z-score [8] of 3.44 and a PBM binding z-score [9] of 0.583. The PBM binding z-score [10] was 3.88, the PBM binding z-score [11] was 3.04 and the PBM binding z-score [12] was 4.53. It also gave a PBM binding z-score [13] of 4.5, a PBM binding z-score [14] of 0.465 and a PBM binding z-score [15] of 4.68. For the same sequence, the PBM binding z-score [16] was 2.38, the PBM binding z-score [17] was 0.293 and the PBM binding z-score [18] was 0.886.
With ACTAGCAGGCCAAGGGTCATTCAAGATTAGTCCG the PBM binding z-score [1] was 0.965, the PBM binding z-score [2] was 3.72 and the PBM binding z-score [3] was 0.143. It also gave a PBM binding z-score [4] of -0.155, a PBM binding z-score [5] of 1.76 and a PBM binding z-score [6] of 3.83. The PBM binding z-score [7] was 0.144, the PBM binding z-score [8] was 4.26 and the PBM binding z-score [9] was 0.503. It also gave a PBM binding z-score [10] of 3.41, a PBM binding z-score [11] of 3.62 and a PBM binding z-score [12] of 4.15. The PBM binding z-score [13] was 3.24, the PBM binding z-score [14] was 0.96 and the PBM binding z-score [15] was 4.5. For the same sequence, the PBM binding z-score [16] was 3.12, the PBM binding z-score [17] was 0.107 and the PBM binding z-score [18] was 2.6.
